# A selection: hits, their analogues and other compounds. The true share with any hit is near 0.88%.
# IL-2 act: IL-2 activation. IL-2 activation reporter assay, cell-based qHTS; stimulated with anti-CD3/CD4/CD28 beads; in transgenic mouse T cells. activation, % (series mostly up to about 46 µM). hit rate 0.065% among 360,000; in the data active = activation above about 50%; inconclusive = mostly about 30% to 49%
#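 Unstimulated transgenic mouse T cells preincubated 60 min with compound, then stimulated with anti-CD3/anti-CD4-coated beads plus anti-CD28 for 18 h at 37 degrees C. IL-2 response read as EGFP and DsRed fluorescence by plate cytometry.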
# MBNL1-CUG inh: MBNL1-poly(CUG) RNA binding inhibition; Q9NR56; TR-FRET MBNL1-His/biotin-(CUG)12 binding, 665/545 ratio; Potency, µM (series often up to 57.5 µM), hits mostly inhibitors; hit rate 0.036% among 280,000; AID 2675; active = well fitted inhibition curve with a large enough effect in the signal ratio, with a control signal flat, not every such curve was filed as active; inconclusive = small, poorly fitted or top-dose-only effect, or effect the other way, or a change in a side signal; inactive = no such curve, though single readings can be large or run the other way; the % refers to the signal ratio
#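 Inhibition of protein-RNA binding appears as loss of TR-FRET between terbium anti-His antibody on MBNL1-His and streptavidin-XL665 on biotin-(CUG)12. Activity is normalized to buffer-only and uninhibited-complex controls.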
# Epigenetic reg: regulators of epigenetic silencing causing reporter derepression in mouse cells; murine LDR cells, GFP reporter derepression, 30 h; Potency, µM (top dose mostly 53.9 µM), usual class: activators; hit rate 0.2% among 280,000; AID 1865; note: nearly all actives have a fitted effect of over 60% in size
#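 Reporter derepression read as number of fluorescent GFP-positive objects, 20-120 um in size, counted by laser-scanning cytometer. Mouse LDR line with an epigenetically silenced CMV-GFP locus; compound incubation 30 h, 37 C.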
# CBFb RUNX1 block: CBF-beta/RUNX1 interaction disruption; Q01196+Q13951; AlphaScreen CBFb-His/RUNX1-biotin binding, biochemical; Potency, µM (highest dose often 59.8 µM), usual class: inhibitors; 230,000 tested, under 10 active; AID 1477
#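 Bead-based AlphaScreen assay; binding partners His-tagged CBF-beta and biotinylated RUNX1 at 30 nM each. Compound exposure 15 min after a 20-min protein preincubation; bead step 90 min; all steps at room temperature.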
# TRHR ag: activates the human TRH receptor; P34981; TRHR cells, calcium flux fluo-8, FDSS agonist mode; activation, % at 2 µM; hit rate 0.18% among 360,000; AID 493084; in the data active = activation above about 30%
# Target sequence (P34981 whole entry, looked up): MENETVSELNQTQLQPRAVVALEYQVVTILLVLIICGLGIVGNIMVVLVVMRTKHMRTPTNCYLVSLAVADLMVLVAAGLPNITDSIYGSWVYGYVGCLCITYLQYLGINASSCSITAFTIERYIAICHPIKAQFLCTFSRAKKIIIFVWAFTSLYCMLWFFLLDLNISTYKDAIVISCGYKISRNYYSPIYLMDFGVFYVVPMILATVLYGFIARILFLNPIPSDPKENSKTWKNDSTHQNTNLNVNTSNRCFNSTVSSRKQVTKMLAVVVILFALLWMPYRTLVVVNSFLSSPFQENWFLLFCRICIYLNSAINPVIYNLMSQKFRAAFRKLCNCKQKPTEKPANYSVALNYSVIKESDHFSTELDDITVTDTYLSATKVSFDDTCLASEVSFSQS
#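 Read-out: compound-evoked intracellular calcium rise in TRHR cells, fluo-8 dye, kinetic FDSS fluorescence at 1 s/cycle following a 10-cycle baseline. Cells cultured overnight before dye loading (30 min–1.5 h, RT).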
# TRHR PAM: allosteric enhancers of human TRH receptor | enhancement, % at 2 µM | TRHR cells, fluo-8 calcium fluorescence, EC20 TRH enhancement | hit rate 0.66% among 360,000; in the data active = enhancement above about 30%
#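 TRHR-expressing cells loaded with fluo-8 calcium dye were read kinetically (ex 480/em 530) during compound addition, then stimulated with an EC20 of TRH (10 nM final). Enhancement of the Gq-mediated intracellular calcium response was scored.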
# A number is an active result; n = inactive; u = inconclusive; x = no result given; ! = not active in a repeat. Unless noted, calls come from the whole dose curve; as a rule, active = well fitted curve in the direction sought with a large enough effect; inconclusive = small, poorly fitted or top-dose-only effect, or another doubt; inactive = no such curve, though single readings can be large; an effect the other way counts as inactive or inconclusive.
SMILES,IL-2 act,MBNL1-CUG inh,Epigenetic reg,CBFb RUNX1 block,TRHR ag,TRHR PAM
CCCC[C@@H](C)/C=C(C)/C=C(\C)C(=O)NC1=C[C@@](O)(/C=C/C=C/C=C/C(=O)NC2=C(O)CCC2=O)[C@@H]2O[C@@H]2C1=O,x,x,x,n,x,x
COc1ccc(-n2c(=O)c3ccc(C(=O)NCc4ccc(C)cc4)cc3n(Cc3ccc(F)cc3Cl)c2=O)cc1,x,x,n,x,n,n
Cc1ccnc(NS(=O)(=O)c2ccc(N3C(=O)C4CCCCC4C3=O)cc2)n1 (stereo unspecified),n,n,x,x,n,37.2
CCc1cccc(C)c1NC(=O)C(CC)Sc1nc2ccncc2[nH]1 (stereo unspecified),x,x,n,x,n,n
CC(C)(C)/C=N/NC(=O)CNC(=O)c1ccc2c(c1)OCCO2,n,n,n,n,n,n
CCCc1ccc(OC(C)c2nc(-c3ccc(-n4cccc4)cc3)no2)cc1 (stereo unspecified),x,x,n,x,n,36
COCCNC(=O)Cn1c(=O)n(CCCCCC(=O)NCc2ccccc2Cl)c(=O)c2sccc21,x,x,n,x,n,n
CCOc1ccc(CNC(=O)Cn2nc(C)c3sc4ccccc4c3c2=O)cc1,x,x,n,x,n,n
COC(=O)C1=C(C)N(Cc2ccccc2)C(=NCC2CC2)N[C@H]1c1ccc(Br)cc1,x,n,x,x,n,32
COc1cccc(C(=O)Nc2cc(C(=O)NCCc3ccccc3)ccc2Cl)c1,n,n,n,n,n,n
COc1cc(/C=C2\SC(=O)N(CC(=O)Nc3ccccc3F)C2=O)cc(Cl)c1O,n,n,x,x,100.6,n
COc1ccc(C2Nc3ccccc3C(=O)N2NS(C)(=O)=O)cc1 (stereo unspecified),n,n,n,n,n,n
CCOC(=O)c1c(C)[nH]sc1=S,n,n,n,n,n,33.4
CCOC1=C/C(=C/c2c(N)n3nc(S(=O)(=O)CC)sc3nc2=O)C=CC1=O,n,n,n,n,33.2,n
O=C1/C(=C\c2cc(Cl)c(O)c(Cl)c2)SC(=S)N1Cc1ccccc1,n,n,x,x,188,n
CC(C)OC(=O)c1cccc(-c2ccc(C=O)o2)c1,n,x,n,n,n,35.5
CCOC(=O)CSc1nc2ccccc2c(=O)n1CCc1ccc(OC)c(OC)c1,x,x,n,x,n,n
Cc1ccc(/C=N/NC(=O)Cn2cnc3ccccc32)o1,n,n,n,n,n,n
CC(NC(=O)c1cc2ccccc2o1)c1ccccc1 (stereo unspecified),n,n,16µM!,n,n,n
COc1ccc(NC(=O)CSc2ccc3c4c(cccc24)C(=O)c2ccccc2-3)cc1,184,n,u,n,x,x
COc1cccc(Cn2cc(N)cn2)c1,n,n,n,n,n,32.3
O=C1NC(=Nc2ccccc2Cl)S/C1=C\c1cc([N+](=O)[O-])ccc1O,n,n,x,x,n,n
O=C(C[n+]1ccccc1)Nc1c(Cl)cc(Cl)cc1Cl,n,u,u,n,n,39
COC(=O)C1CCN(C(=O)COC(=O)c2ccc(=O)n(Cc3ccccc3)n2)CC1,n,x,x,x,n,n
C=CCN1CC(C(=O)N2CCC(Cc3ccc(Cl)cc3)(C(=O)OCC)CC2)CC1=O (stereo unspecified),n,n,n,n,n,30
SMILES,IL-2 act,MBNL1-CUG inh,Epigenetic reg,CBFb RUNX1 block,TRHR ag,TRHR PAM
CC(=O)Nc1ccc(S(=O)(=O)NNC(=O)c2cccc(Br)c2)cc1,n,n,n,n,n,38
S=C(Nc1ccccc1)Nc1nccs1,n,n,13µM,u,n,n
O=[N+]([O-])c1cccnc1N1CCN(c2ccc(F)cc2)CC1,n,u,n,u,n,36.8
Cc1cc(C)n(-c2nc3ccccc3nc2N2CCN(C(=O)c3ccc(Cl)cc3)CC2)n1,n,n,n,n,n,30
Cc1cc(C)nc(/N=C(\N)Nc2ccc(OCc3ccccc3)cc2)n1,n,n,n,n,50,n
COC(=O)CC1COc2ccccc2N1C(=O)c1cccc(Cl)c1 (stereo unspecified),n,n,n,n,n,n
COc1ccc(CN(C(=O)Cc2coc3ccc(C)cc23)C2CCS(=O)(=O)C2)cc1 (stereo unspecified),x,x,n,x,n,n
CCOC(=O)N1CCN([N+]([O-])=NOc2cc(O/N=[N+](\[O-])N(CC)CC)c([N+](=O)[O-])cc2[N+](=O)[O-])CC1,x,x,x,n,x,x
CCS(=O)(=O)N1N=C(c2cccc(NS(C)(=O)=O)c2)CC1c1ccc(C)cc1 (stereo unspecified),n,n,22.4µM,n,n,n
Clc1cccc(Cl)c1CSc1cc2c(nn1)-c1ccccc1CC2,50.7,n,n,n,n,n
CN1CCC(N(C)S(=O)(=O)c2ccc(Cl)cc2)CC1,n,n,x,x,n,35
CC(C)OCCCNC(=O)c1ccc(Cn2c(=O)c3cccn3c3cccnc32)cc1,x,x,n,x,n,n
Cc1cc(C)nc(/N=C(\N)Nc2cccc(OCc3ccccc3)c2)n1,n,n,n,n,n,n
Cc1cccc(CCNC(=O)CN(c2ccc(C(C)C)cc2)S(=O)(=O)c2c(C)nn(C)c2C)c1,x,x,n,x,n,n
COC(=O)c1cc2c(=O)c3ccccc3oc2nc1/C=C/N(C)C,n,u,x,x,35,n
CCCOC(=O)c1c(NC(=O)c2nc3ncccn3n2)sc(C(=O)OCC)c1C,x,x,n,x,n,n
COc1cccc(/C(O)=C/c2nc3ccc(C(=O)NCCc4cccc(C)c4)cc3[nH]c2=O)c1,n,n,14µM,n,n,n
CCOC(=O)c1sc(=S)[nH]c1C,n,x,x,x,x,x
CCOC(=O)c1c(NC(=O)c2nc(SCC)ncc2Cl)sc2c1CCCC2,x,x,n,x,n,n
CN1/C(=C\C=C2/SC(=S)NC2=O)C(C)(C)c2ccccc21,n,u,u,u,82.9,n
CC(C)C[C@H](NC(=O)N1CC(=O)Nc2ccccc21)C(=O)N[C@H](C(=O)O)c1ccccc1,n,n,x,x,n,33
Cc1ccc(CNC(=O)CCCN2C(=O)c3cccnc3Oc3ccc(Cl)cc32)cc1,x,x,n,x,n,n
CSc1nc2ccc3nc(NC(=O)c4ccccc4)sc3c2s1,n,n,n,n,n,37.3
CC1CCN(S(=O)(=O)c2ccc3c(ccn3CC(=O)NCc3ccc(N(C)C)cc3)c2)CC1,x,x,n,x,n,n
CCCCC/C=C\C\C=C/C=C/C=C/[C@@H](SC[C@H](N)C(=O)O)[C@@H](O)CCCC(=O)O,x,x,n,n,x,x
CCCN1C(=O)/C(=C\C=C2\N(CC)c3ccccc3C2(C)C)SC1=S,n,n,n,n,35.6,n
Cc1ccc(/C=C2\SC(=S)N(CCCC(=O)Nc3cc(C)on3)C2=O)cc1,n,n,x,x,n,n
